Measurements as given in PubChem BioAssay (NCATS).
Records with an inconclusive call do not appear. Activity calls are given as the source filed them. Calls follow the shape of the dose curve; as a rule, active = well fitted inhibition curve with a large enough effect; inconclusive = small, poorly fitted or top-dose-only effect; inactive = flat fitted curve, though single readings scatter. Where a SMILES comes first, the peptide text is derived from it. [ ]: non-standard residue; d: D form. dPhe(4-Cl) = N[C@H](Cc1ccc(Cl)cc1)C(=O)O; d2Nal = N[C@H](Cc1ccc2ccccc2c1)C(=O)O; dCit = NC(=O)NCCC[C@@H](N)C(=O)O; d3Pal = N[C@H](Cc1cccnc1)C(=O)O

What was measured:
Assay in all cases: Cytotoxic Profiling of Annotated Libraries Using Quantitative High-Throughput Screening (AID 1296008); also: nearly all actives have a fitted effect of over 60% in size
Details in all cases: Five cell lines viability, CellTiter-Glo ATP luminescence, 48-72 h; max response: hits give low values
[1] = tested on: CRL-7250
In short: (§1)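 Cells exposed to compounds for 48 or 72 hr at 37 degrees Celsius. Viability read as ATP-coupled luminescence with CellTiter-Glo after 10 min at room temperature.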

[2] = tested on: HEK293
In short: as §1

[3] = tested on: HaCat
In short: as §1

[4] = tested on: KB-3-1
In short: as §1

[5] = tested on: NIH3T3
In short: as §1
% is scaled to controls: 0 for no effect and ±100 for the full control effect; potency is read from the fitted curve at half-maximal effect.

COC(=O)C1=CO[C@@H](O[C@@H]2O[C@H](CO)[C@@H](O)[C@H](O)[C@H]2O)[C@H]2[C@@H]1CC(OC)O[C@@H]2C (stereo not given in full)
inactive: outcome [1] | max response [2] 4.51% | max response [3] -16.4% | max response [4] 3.52% | max response [5] -1.67%

CC1(C)CCCC2(C)C(CO)C(CO)=CCC12 (stereo not given)
inactive: max response [1] -20.3% | max response [2] -4.79% | max response [3] 0.151% | max response [4] -2.42% | max response [5] -1.37%

O=C(CCc1nnc2n(Cc3ccc(Cl)cc3)c(=O)c3ccccc3n12)NCCC1=CCCCC1
inactive: max response [1] -19.2% | max response [2] -12.9% | max response [3] 3.41% | max response [4] -11.9% | max response [5] 1.28%

CC1(C)CCC2(C(=O)OC3OC(CO)C(O)C(O)C3O)CCC3(C)C(=CCC4C5(C)CCC(OC6OC(C(=O)O)C(OC7OC(CO)C(O)C(O)C7O)C(OC7OC(CO)C(O)C(O)C7O)C6O)C(C)(C)C5CCC43C)C2C1 (stereo not given)
inactive: max response [1] 3.03% | max response [2] 4.12% | max response [3] 0.399% | max response [4] 6.58% | max response [5] -0.359%

CC1COC2(OC3CC4C5CC(O[C@@H]6O[C@H](C)[C@@H](O[C@@H]7O[C@@H](C)[C@H](O)[C@@H](O)[C@H]7O)[C@H](O)[C@H]6O)C6CC(O)CCC6(C)C5CCC4(C)C3C2C)C(O)C1 (stereo not given in full)
inactive: max response [1] -20% | max response [2] 3.68% | max response [3] -23.5% | max response [4] 7.16% | max response [5] 4.8%

COC(=O)CCC(=O)OC[C@]1(C)CCC[C@@]2(C)C3CC[C@]4(C)C=CC3(CCC12)C4 (stereo not given in full)
inactive: max response [1] -4.15% | max response [2] -2.92% | max response [3] 1.33% | max response [4] 2.37% | max response [5] -0.0416%

CC1(C)CC[C@]2(C(=O)OC3OC(CO)C(O)C(O)C3O)CC[C@]3(C)C(=CCC4[C@@]5(C)CC[C@H](OC6OC(C(=O)O)C(O)C(OC7OC(CO)C(O)C(O)C7O)C6O)C(C)(C)C5CC[C@]43C)C2C1 (stereo not given in full)
inactive: max response [1] 1.42% | max response [2] 1.3% | max response [3] -1.22% | max response [4] -3.39% | max response [5] 0.867%

COC1CC(O[C@H]2CC[C@@]3(C)C(CCC4C3[C@H](OC(C)=O)[C@@H](OC(=O)/C=C/c3ccccc3)[C@]3(C)C(C(C)=O)CC[C@]43O)C2)OC(C)C1OC1CC(OC)C(OC2CC(OC)C(OC3OC(C)C(OC4OC(CO)C(O)C(O)C4O)C(OC)C3O)C(C)O2)C(C)O1 (stereo not given in full)
inactive: max response [1] -13.2% | max response [2] -13.6% | max response [3] -18.9% | max response [4] -0.895% | max response [5] -9.54%

CC1CCC23COC(=O)C2=CC(O)CC3C1(C)CCC1=CC(O)OC1=O (stereo not given)
inactive: max response [1] -0.17% | max response [2] 1.91% | max response [3] -7.3% | outcome [4] | max response [5] 0.229%

CC1=C(/C=C/C(C)=C\C=C\C(C)=C/C(=O)O)C(C)(C)CCC1
inactive: max response [1] -50.6% | max response [2] 0.159% | max response [3] -22.2% | outcome [4] | max response [5] 0.69%

CCc1cnn2c(NCc3ccc[n+]([O-])c3)cc(N3CCCCC3CCO)nc12 (stereo not given)
active: Potency [1] 4.6 nM | Potency [2] 13 nM | Potency [3] 46.1 nM | Potency [4] 9.2 nM | Potency [5] 65.1 nM

C[C@@H]1O[C@@H](O[C@H]2[C@@H](OC(=O)[C@]34CCC(C)(C)CC3C3=CCC5[C@@]6(C)C[C@H](O)[C@H](O[C@@H]7O[C@H](C(=O)O)[C@@H](O)[C@H](O)[C@H]7O)[C@@](C)(C(=O)O)C6CC[C@@]5(C)[C@]3(C)CC4)OC[C@H](O)[C@@H]2O)[C@H](O)[C@H](O)[C@H]1O[C@@H]1OC[C@@H](O)[C@H](O)[C@H]1O (stereo not given in full)
inactive: max response [1] -0.804% | max response [2] -1.89% | max response [3] -1.2% | outcome [4] | max response [5] -0.698%

CC(=O)N[C@H](Cc1ccc2ccccc2c1)C(=O)N[C@H](Cc1ccc(Cl)cc1)C(=O)N[C@H](Cc1cccnc1)C(=O)N[C@@H](CO)C(=O)N[C@@H](Cc1ccc(O)cc1)C(=O)N[C@H](CCCNC(N)=O)C(=O)N[C@@H](CC(C)C)C(=O)N[C@@H](CCCN=C(N)N)C(=O)N1CCC[C@H]1C(=O)N[C@H](C)C(N)=O (Ac-[d2Nal][dPhe(4-Cl)][d3Pal]SY[dCit]LRP[dA]-NH2)
inactive: max response [1] -7.92% | max response [2] -0.834% | max response [3] -5.33% | max response [4] 9.13% | max response [5] 4.07%

COc1ccc(/C=C/C(=O)O[C@H]2[C@H](O[C@H]3[C@@H]4C=CO[C@@H](O[C@@H]5O[C@H](CO)[C@@H](O)[C@H](O)[C@H]5O)[C@@H]4[C@@]4(CO)O[C@@H]34)O[C@@H](C)[C@H](O)[C@H]2OC(C)=O)cc1
inactive: max response [1] 3.12% | max response [2] -1.88% | max response [3] 2.92% | max response [4] 4.98% | max response [5] -16.4%

Cc1ccccc1CN1C2=NCCN2C(=O)C2=C1CCN(Cc1ccccc1)C2
inactive: max response [1] -16.8% | max response [2] -7.79% | max response [3] -42.7% | max response [4] -23.4% | max response [5] -0.888%

COc1ccc(CNC(=O)c2sc3nc(C)cc(C)c3c2N)cc1
inactive: max response [1] -0.266% | max response [2] -0.378% | max response [3] -25% | max response [4] -4.88% | max response [5] -5.95%
